Hits are enriched below; roughly 3% of the tested compounds scored in any of these assays.
CRE Fsk mod = alters forskolin-stimulated CRE reporter signaling in CHO cells; 71,000 tested, 2.5% active; AID 662; CHO CRE-bla reporter (cAMP response element driving beta-lactamase), forskolin EC10, beta-lactamase ratio; Potency, µM (top dose mostly 38.2 µM), inactives show at the top dose activity change, negative = inhibition, actives largely listed as activators; active = well fitted activation curve with a large enough effect in the signal ratio, with a control signal flat, not every such curve was filed as active; inconclusive = small, poorly fitted or top-dose-only effect, or effect the other way, or a change in a side signal; the % refers to the signal ratio; note: % of control where 0% means no effect
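Reporter-gene assay: CHO cells with beta-lactamase behind cAMP responsive elements, co-treated with compound and EC10 NKH 477 for 3 hours at 37 degrees Celsius. Activity came from the 460/530 nm CCF4 emission ratio.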
IkB signaling = suppresses IkB signaling in ABC-DLBCL reporter cells. 110,000 tested, 0.04% active. Potency, µM (titrated, usually from 57.1 µM), for inactives: at the top dose IkBa stabilization activation. AID 445. ABC-DLBCL IkBa-CBG/CBR dual luciferase ratio, 4 h; response scale: scaled: untreated 0%, proteasome inhibitor 100%; active = well fitted curve in the direction sought with a large enough effect in the signal ratio, not every such curve was filed as active; inconclusive = small, poorly fitted or top-dose-only effect, or a change in a side signal; the % refers to the signal ratio;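 note: the direction sought is a rising ratio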
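Luminescence ratio of IκBα-fused green versus native red beetle luciferase in OCI-Ly3 cells, 4 h post-doxycycline with compound; red signal alone, scaled from basal (0%) to zero light (-100%), flagged nonspecific or cytotoxic effects.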
Imprint erasure = inducers of genomic imprint erasure in mouse ES cells; mouse ES Peg3-LacZ reporter, beta-gal luminescence, 40 h; Potency, µM (titrated, usually from 60.7 µM), inactives show at the top dose activity change, positive = activation, usual class: activators; 110,000 tested, 0.02% active; AID 1948
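Each well holds 300 Peg3LacZ-Neo (maternal) female ES cells incubated 40 h at 37C, 5% CO2. LacZ is measured by BetaGlo luminescence, with AC50 and maximum efficacy derived from dose-response curves.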
p53ts 32C tox = kills p53ts cells at the permissive temperature; H1299-p53A138V at 32C, ATP luminescence viability, 24 h; 130,000 tested, 0.93% active; Potency, µM (top dose mostly 46.1 µM), without a hit: top-dose activity change, negative = cytotoxicity, hits mostly cytotoxic; AID 924;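 note: 0% = DMSO and -100% = full killing by reference compound; nearly all actives have a fitted effect of over 55% in size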
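Cells: H1299 p53ts (A138V), 600/well, pre-incubated 16–30 h at 37C. Cpd up to 46 uM, 24 h, 32C. Readout: ATPlite luminescence, 20 min RT. Normalization: DMSO vs tamoxifen 100 uM. AC50 by Hill equation.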
p53ts 39C tox = cytotoxicity in p53ts cells at nonpermissive temperature; H1299-p53A138V viability at 39C, ATP luminescence, 24 h; Potency, µM (doses to about 46.1 µM), for inactives: at the highest dose activity change, negative = cell killing, hits mostly cytotoxic; 130,000 tested, 1.5% active; note: % is set by controls: 0 for no effect and ±100 for the full control effect; nearly all actives have a fitted effect of over 55% in size
Active calls of the source: *; u = inconclusive; x = not tested or not shown; [ ] = remark or other dose. Unless noted, calls come from the whole dose curve; as a rule, active = well fitted curve in the direction sought with a large enough effect; inconclusive = small, poorly fitted or top-dose-only effect, or another doubt; inactive = no such curve, though single readings can be large; an effect the other way counts as inactive or inconclusive. Potency is the fitted concentration of half-maximal effect.

SMILES | CRE Fsk mod | IkB signaling | Imprint erasure | p53ts 32C tox | p53ts 39C tox
Cc1cc(C)c2c(N)c(C(=O)Nc3nccs3)sc2n1 | u | 10% | -47% | 0.79µM* | 1µM*
Cc1cc(C)cc(NC(=O)c2ccc3c(c2)nnn3C2CCCC2)c1 | x | -1% | -19%[10.9 µM] | -5% | -26%
c1ccc(C2=NCCCN2)cc1 | -10% | 0% | 0% | -5% | 5%
CCCCCn1c(=NC(=O)c2ccco2)c(C(=O)OCC)cc2c(=O)n3ccccc3nc21 | 10µM* | 11% | -10% | 14% | -6%
CN(C)c1ncnc2ccc(-c3ccccc3C#N)cc12 | 2µM* | -1%[11.4 µM] | u | 8% | 10%
Fc1ccc(-c2cc(-c3nc(-c4cccc(Cl)c4)no3)[nH]n2)cc1 | x | u | -8%[10.9 µM] | -1% | 2%
CCOCCCNC(=O)N1CCN(S(=O)(=O)c2ccc3c(ccn3C)c2)CC1 | x | -1% | -11%[10.9 µM] | 4% | -6%
COc1ccc(C2CC(C(F)(F)F)n3ncc(C(=O)NCc4cccnc4)c3N2)cc1OC (centres undefined) | 13µM* | -4% | 2% | -12% | -15%
CCN1CCN(C(=O)c2cc3c(-c4ccc(Cl)cc4)nn(C)c3s2)CC1 | u | -1% | -26% | -8% | -13%
COc1ccc(CNC(=O)CCC2N=C3c4ccccc4N=C(SCc4ccccc4F)N3C2=O)cc1 (centres undefined) | x | -3% | -6%[10.9 µM] | 18% | -10%
Cc1ccc(C2CCN(C(=O)Nc3ccccc3)C2)cc1 (centres undefined) | -20% | u | -48% | u | u
COc1nnc(-c2ccc(N3CCOCC3)c(NC(=O)c3ccco3)c2)c2ccccc12 | 2µM* | 0% | 2% | 2% | 4%
Nc1nc(N)nc(CCCCc2nc(N)nc(N)n2)n1 | -5%[7.6 µM] | 0%[11.4 µM] | x | x | x
COc1cc(/C=C(\C#N)c2nc3ccc(C)cc3[nH]2)ccc1OCc1ccc(C)cc1 | x | u | -24%[10.9 µM] | 16µM* | 4µM*
COc1cc(-c2nc(S(=O)(=O)c3ccccc3)c(N3CCOCC3)o2)cc(OC)c1OC | 1.3µM* | -1% | -8% | 13% | 5%
COc1ccccc1-c1nc(C#N)c(N2CCN(Cc3ccccc3)CC2)o1 | 13µM* | u | -20% | 7% | 30%
O=C(Nc1ccc(S(=O)(=O)Nc2ccccc2)cc1)C1COc2ccccc2O1 (centres undefined) | x | x | x | u | 22µM*
COc1cccc(CSc2nc3n(n2)C(CC(C)C)C(C(=O)Nc2ccccc2OC)=C(C)N3)c1 (centres undefined) | x | u | -19%[10.9 µM] | -29% | -29%
CC(C)OCCCNC(=O)CSc1c2c(nc3ccc(Cl)cc13)CCCC2 | x | u | -4%[10.9 µM] | 13µM* | u
CCNc1ncc2nc(C)c(=O)n(Cc3ccc(F)cc3)c2n1 | u | 2%[11.4 µM] | -4% | 9% | -2%
CCOC(=O)c1cc2c(=O)n3ccccc3nc2n(CCOC)c1=NC(=O)c1cc2ccccc2o1 | x | 2% | -15%[10.9 µM] | -1% | -11%
CN(C)CCNC(=O)C1CCN(Cc2cc3ccccc3n2Cc2ccccc2)CC1 | x | -2% | -9%[10.9 µM] | u | 13µM*
Fc1cccc(Cl)c1-c1nnc2ccc(N3CCOCC3)nn12 | 13µM* | -1% | -22% | -2% | 1%
Cn1c(=O)c2c(nc(CN3CCCCC3)n2Cc2c(F)cccc2Cl)n(C)c1=O | 13µM* | 0% | -16% | 14% | 21%
Cc1cc(C)n2cc(CSc3nc4cc(Cl)ccc4o3)nc2n1 | u | 0% | -13% | 11% | 12%
SMILES | CRE Fsk mod | IkB signaling | Imprint erasure | p53ts 32C tox | p53ts 39C tox
COc1ccc(-c2nc3cnc(N4CCOCC4)nc3n(C[C@H]3CCCO3)c2=O)cc1 | u | 0%[11.4 µM] | u | -2% | 7%
CN1/C(=C\C(=O)c2cccs2)Sc2ccccc21 | u | u | -86% | 10µM* | 10µM*
c1ccc(-c2cccc(N3CC4(CCNCC4)C3)c2)cc1 | 6% | -5%[11.4 µM] | x | -6% | u
COCCn1c(=O)c(-c2cc(F)cc(F)c2)nc2cnc(N3CCOCC3)nc21 | 6.3µM* | 4%[11.4 µM] | 15% | 10% | 12%
CC(C)c1ccc2oc(-c3cccc(NC(=O)c4ccc5c(c4)OCCO5)c3)nc2c1 | x | u | -11%[10.9 µM] | u | 10µM*
Cc1nc2cnc(Oc3ccccc3)nc2n(-c2ccccc2)c1=O | u | 0%[11.4 µM] | x | -1% | 3%
COc1cccc(-c2nn(C)c3sc(C(=O)NCc4ccccn4)cc23)c1 | 7.9µM* | u | -30% | 4% | -20%
